The record followed here is PubChem BioAssay (NCI).

Each structure is given as a SMILES string. This is part of a sample that, as a whole, favours compounds with a hit. Of some 83,000 tested, about 20% had one in any assay.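 Activity criterion: percent growth below 10, measured after cells in 96-well plates were exposed to a single compound concentration for 48 hours.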 A number with no mark means an inactive call. Active and inactive are the calls of the source.

This assay relates to HT29 colon. As to the kind of experiment: NCI-60 one-dose screen, 48 h (100 = growth as untreated, 0 = no growth, -100 = all killed). To be noted: 10 µM unless noted. As to the method:
Growth inhibition of the HT29 human tumor cell line is measured as a screen for anti-cancer activity. Cells are grown in 96 well plates and exposed to the test compound for 48 hours. Compounds are tested at a single concentration, which is 10^-5 M for most compounds. The reported endpoint is percent growth (GI% or GIPRCNT), where numbers from 0 - 100% represent growth inhibition, and numbers from -100% - 0 represent cell death. For example, a value of 40 represents 60% growth inhibition. A value of 0 means no net growth occurred over the course of the experiment. A value of -40 indicates 40% of cells at the beginning of the experiment died by the end of the experiment. A value of -100 means all cells are dead at the end of the experiment.
NCI-60 Human Tumor Cell Lines Screen was performed using the standard one-dose NCI protocol, which is described in more detail at https://dtp.cancer.gov/discovery_development/nci-60/default.htm.
Compounds with GIPRCNT values below 10 were considered active. Activity score was based on GIPRCNT using the following formula: […]
Score is 0 for GIPRCNT values of 100 or above, 50 for GIPRCNT values of 0, and 100 for GIPRCNT values of -100.
As for `N#Cc1c(-c2ccc(Cl)cc2)nc2n[nH]c(-c3ccc(Cl)cc3)c2c1-c1ccc(C(F)(F)F)cc1`, the growth was 0.823% (active).
As for `COc1ccc2cc([C@H](C)C(=O)N/N=C/c3ccc(Br)cc3)ccc2c1`, the growth was 106%.
For the molecule `Cc1occc1C(=O)NN1C(=O)/C(=C/C=C/c2ccc([N+](=O)[O-])o2)SC1=S`, the growth is -57.2% (active).
To `C#CCOc1ccc(/C=N/Nc2nc(-c3ccc(Cl)cc3)cs2)cc1OC` belongs 69.3%.
Turning to `S=C(Nc1ccc(OCc2nc3ccccc3[nH]2)cc1)NC1CCCCC1`, the growth is 102%.
As for `CCCCSc1nc(NCCc2c[nH]c3ccccc23)c(C#N)c(-c2ccc(OC)cc2)n1`, the growth was 25.1%.
For the molecule `C(=C\c1cc(/C=C/c2ccccc2)c2ccccc2n1)/c1ccccc1`, the growth was 86%.
As for `C=C1CCC2C3(C)COC(c4ccco4)OC3CCC2(C)C1CC(Sc1ccccc1)C1=CCOC1=O` (stereo not given), the growth was 8.59% (active).
For the molecule `CCOC(=O)C1=C(N)N(c2ccccc2)C2=C(C(=O)CC(C)(C)C2)C1c1ccc(Cl)cc1Cl` (stereo not given), the growth was 35%.
To `Cc1ccc(C(=O)C(c2c[nH]c3ccccc23)c2c[nH]c3ccccc23)cc1` belongs -26.1% (active); to `O=C(/C=C/c1ccc(-c2ccccc2)cc1)c1nc2ccccc2n1Cc1ccc(F)cc1`, 9.19% (active); to `CC(=O)Oc1ccc(/C=C/C(=O)N[C@@H](Cc2ccccc2)C(O)C(=O)NCc2ccccc2)cc1OC(C)=O` (stereo not given in full), 113%.
Regarding `COc1ccc(-c2ccc(SCC(=O)Nc3ccc(S(N)(=O)=O)cc3Br)nn2)cc1`, the growth is 95.7%.
Regarding `CC(C)CCNC(=O)N/C(N)=N/c1nc2ccccc2s1`, the growth was 68.8%.
In the case of `COc1ccc(Cc2nn(CC(=O)N/N=C/c3ccc(F)cc3)c(=O)c3c(C)noc23)cc1`, the growth was 74%.
As for `CC12CC[C@@H]3[C@]4(C)COC(c5cn[nH]c5-c5ccc(Cl)cc5)O[C@@H]4CC[C@@]3(C)[C@@H]1CC(C1=CCOC1=O)O2` (stereo not given in full), the growth is 22%.
Regarding `O=c1cc(-c2ccccc2)oc2cc(OCCCC[P+](c3ccccc3)(c3ccccc3)c3ccccc3)cc(O)c12`, the growth was -65% (active).
Next, `COc1ccc2nc(Nc3cccc(NC(=O)c4ccc(CN5CCCN(C)CC5)c(C(F)(F)F)c4)c3)ccc2c1`: -69.7% (active); `CCCCOc1ccc(NC(=O)c2sc3nc(C)ccc3c2N)cc1`: 40.2%.
As for `COc1ccc(C(=O)/C=C/c2ccccc2Cl)cc1S(N)(=O)=O`, the growth is 109%.
To `N#Cc1c(-c2cccc3ccccc23)cc(-c2cccc(OCC(=O)O)c2)[nH]c1=O` belongs 102%; to `C=C1CC[C@@H]2[C@]3(C)COC(c4cn[nH]c4-c4ccc(OC)cc4)O[C@@H]3CC[C@@]2(C)[C@@H]1C/C=C1/C(=O)OCC1O` (stereo not given in full), -26.3% (active); to `COc1ccc(C2=NN(c3ccccc3)C(c3ccc(OC)c(OCc4ccccc4)c3)C2)cc1OC` (stereo not given), 70.5%.
To `CSc1ccc(C(=O)Nc2ccc3nn(/C(C#N)=C/c4ccccn4)nc3c2)cc1` belongs -88.6% (active); to `Cc1ccc(-c2nc(C#N)c(S(=O)(=O)N3CCN(S(=O)(=O)c4ccccc4)CC3)o2)cc1`, -56% (active).
In the case of `NC(=S)Nc1cccc(NC(N)=S)c1`, the growth is 113%.
Consider `CSc1ccc(NC(=O)c2ccc3nnn(/C(C#N)=C/c4ccccn4)c3c2)cc1`, for which the growth is -89.2% (active).
For the molecule `COc1cccc(/C=C/c2nc3ccccc3c(=O)n2CC(=O)Nc2ccc(Cl)cc2)c1`, the growth was 64.4%.
Take `NS(=O)(=O)c1ccc(-n2cc(-c3cccc(NC(=O)c4cc(Cl)cc(Cl)c4)c3)nn2)cc1`: the growth is 32.1%.
`COc1c(F)ccc(C(=O)Nc2ccc3nc(NC(=O)C4CCCN(S(=O)(=O)c5ccc(Br)c(F)c5)C4)sc3c2)c1F` (stereo not given): the growth is 78.2%.
To `C#CCOc1cc(N(CC)CC)ccc1C(C(=O)NC(C)(C)C)N(C(=O)C1CCc2cc(F)ccc2O1)c1ccc(F)c(Cl)c1` (stereo not given) belongs 79%; to `O=C1Nc2cc(Cl)ccc2/C1=C/c1cccc(OCc2ccccn2)c1`, 0.146% (active); to `CC(C)CSc1nc(NCCc2c[nH]c3ccccc23)c(C#N)c(-c2ccccc2)n1`, 4.54% (active).
Next, `O=C(COc1ccc(NC(=O)Nc2ccc(Cl)cc2)cc1)N/N=C/c1ccccc1`: -87.4% (active); `C=C1CC[C@@H]2[C@]3(C)COC(c4cn[nH]c4-c4cccc(Cl)c4)O[C@@H]3CC[C@@]2(C)[C@@H]1C/C=C1/C(=O)OCC1O` (stereo not given in full): 0.309% (active); `Cc1ccc(C(=O)CSc2nc3ccc(C)cc3c(=O)n2-c2ccc(F)cc2)cc1`: 72.5%.
Regarding `COC1=C[C@]23CCC(=O)N2CCc2cc4c(cc2[C@@H]3[C@@H]1OC(=O)[C@H](C)O)OCO4`, the growth was 1.93% (active).
In the case of `CC12CC[C@@H]3[C@]4(C)COC(c5cn[nH]c5-c5cccc(Cl)c5)O[C@@H]4CC[C@@]3(C)[C@@H]1CC(C1=CCOC1=O)O2` (stereo not given in full), the growth was 28%.
To `O=c1oc2ccccc2cc1-c1csc(N2N=C(c3ccccc3)CC2c2ccc(N3CCOCC3)cc2)n1` (stereo not given) belongs 117%.
As for `COc1ccc(NC(=O)c2sc3nc(C(C)C)ccc3c2N)cc1`, the growth was 73.6%.
